Laboratory results as given in PubChem BioAssay AID1159580 (chemical genetic matrix, 2015).
Values joined by “and” are separate entries in the source; they are usually repeats but may differ in a detail not shown here. Equal entries are not always repeated. The whole screen tested about 5,500 compounds, of which about 2,000 (36%) were called active. Inconclusive results (about 18%) are left out. Cut-off read from the data, not from the text of the source: active = normalized growth mostly below about 0.91 (no sharp cut-off); inconclusive = no clear call, values can overlap the other calls; inactive = mostly above about 0.92. The list shows a part of the results.

Assay: chemical genetic growth profiling, strain panel (AID 1159580);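 note: tested at 20 µM; growth read once vehicle control cultures reached saturation at 30 °C; 1 = growth at the plate median or of vehicle wells; lower values mean less growth of the strain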
Conditions: growth OD

Measured: normalized growth

Cc1ccc(N(CC2=NCCN2)c2cccc(O)c2)cc1
active: S. cerevisiae deletion strains, locus YML032C, strain rad52, stronger effect = lower value 0.819 | S. cerevisiae deletion strains, locus YNL250W, strain rad50, stronger effect = lower value 0.841 | S. cerevisiae deletion strains, locus YNL298W, strain CLA4, stronger effect = lower value 0.899
inactive: S. cerevisiae deletion strains, locus YJR075W, strain HOC1, stronger effect = lower value 0.967 | S. cerevisiae deletion strains, locus YKL009W, strain mrt4, stronger effect = lower value 0.99 | S. cerevisiae deletion strains, locus YKL068W, stronger effect = lower value 1 | S. cerevisiae deletion strains, locus YKL085W, strain MDH1 (second series), stronger effect = lower value 1.03 | S. cerevisiae deletion strains, locus YKL085W, strain MDH1, stronger effect = lower value 1.03 | S. cerevisiae deletion strains, locus YKL160W, strain elf1, stronger effect = lower value 1.01 | S. cerevisiae deletion strains, locus YKL190W, strain CNB1, stronger effect = lower value 1.01 | S. cerevisiae deletion strains, locus YKR001C, strain vps1, stronger effect = lower value 1.01 | S. cerevisiae deletion strains, locus YKR026C, strain gcn3, stronger effect = lower value 1.03 | S. cerevisiae deletion strains, locus YKR091W, strain srl3, stronger effect = lower value 1 | S. cerevisiae deletion strains, locus YLL001W, strain dnm1, stronger effect = lower value 1 | S. cerevisiae deletion strains, locus YLL026W, stronger effect = lower value 1.02 | S. cerevisiae deletion strains, locus YLL041C, strain sdh2, stronger effect = lower value 1.01 | S. cerevisiae deletion strains, locus YLR027C, strain aat2, stronger effect = lower value 1.01 | S. cerevisiae deletion strains, locus YLR039C, strain RIC1, stronger effect = lower value 1.06 | S. cerevisiae deletion strains, locus YLR058C, strain SHM2, stronger effect = lower value 1.01 | S. cerevisiae deletion strains, locus YLR102C, strain apc9, stronger effect = lower value 1.01 | S. cerevisiae deletion strains, locus YLR113W, strain HOG1, stronger effect = lower value 1.04 | S. cerevisiae deletion strains, locus YLR221C, strain rsa3, stronger effect = lower value 0.998 | S. cerevisiae deletion strains, locus YLR258W, strain gsy2, stronger effect = lower value 1 | S. cerevisiae deletion strains, locus YLR262C, strain YPT6 (second series), stronger effect = lower value 1.02 | S. cerevisiae deletion strains, locus YLR262C, strain YPT6, stronger effect = lower value 1.02 | S. cerevisiae deletion strains, locus YLR268W, strain sec22, stronger effect = lower value 0.947 | S. cerevisiae deletion strains, locus YLR320W, strain mms22, stronger effect = lower value 0.987 | S. cerevisiae deletion strains, locus YLR330W, strain CHS5, stronger effect = lower value 1.01 | S. cerevisiae deletion strains, locus YLR342W, strain FKS1 (second series), stronger effect = lower value 1.04 | S. cerevisiae deletion strains, locus YLR342W, strain FKS1, stronger effect = lower value 1.02 | S. cerevisiae deletion strains, locus YLR357W, strain rsc2, stronger effect = lower value 1.02 | S. cerevisiae deletion strains, locus YLR370C, strain arc18, stronger effect = lower value 1.01 | S. cerevisiae deletion strains, locus YLR371W, strain rom2, stronger effect = lower value 1.01 | S. cerevisiae deletion strains, locus YLR384C, strain iki3, stronger effect = lower value 1.02 | S. cerevisiae deletion strains, locus YLR418C, strain cdc73, stronger effect = lower value 0.955 | S. cerevisiae deletion strains, locus YML016C, strain PPZ1, stronger effect = lower value 1.01 | S. cerevisiae deletion strains, locus YML120C, strain ndi1, stronger effect = lower value 0.999 | S. cerevisiae deletion strains, locus YML124C, strain tub3, stronger effect = lower value 1.02 | S. cerevisiae deletion strains, locus YMR058W, strain fet3, stronger effect = lower value 1.02 | S. cerevisiae deletion strains, locus YMR078C, strain ctf18, stronger effect = lower value 1 | S. cerevisiae deletion strains, locus YMR125W, strain sto1, stronger effect = lower value 1.04 | S. cerevisiae deletion strains, locus YMR129W, stronger effect = lower value 1 | S. cerevisiae deletion strains, locus YMR205C, strain PFK2, stronger effect = lower value 1.02 | S. cerevisiae deletion strains, locus YMR223W, strain ubp8, stronger effect = lower value 0.973 | S. cerevisiae deletion strains, locus YMR231W, strain pep5, stronger effect = lower value 1.02 | S. cerevisiae deletion strains, locus YMR263W, strain SAP30, stronger effect = lower value 0.989 | S. cerevisiae deletion strains, locus YMR307W, strain GAS1, stronger effect = lower value 0.988 and 0.994 | S. cerevisiae deletion strains, locus YNL067W, strain RPL9B, stronger effect = lower value 0.967 | S. cerevisiae deletion strains, locus YNL071W, strain lat1, stronger effect = lower value 1.01 | S. cerevisiae deletion strains, locus YNL128W, strain TEP1, stronger effect = lower value 0.988 | S. cerevisiae deletion strains, locus YNL153C, strain GIM3, stronger effect = lower value 0.983 | S. cerevisiae deletion strains, locus YNL175C, strain NOP13, stronger effect = lower value 1.02 | S. cerevisiae deletion strains, locus YNL183C, strain NPR1, stronger effect = lower value 0.99 | S. cerevisiae deletion strains, locus YNL197C, strain WHI3, stronger effect = lower value 1.03 | S. cerevisiae deletion strains, locus YNL209W, strain ssb2, stronger effect = lower value 1.04 | S. cerevisiae deletion strains, locus YNL224C, strain SQS1, stronger effect = lower value 1.06 | S. cerevisiae deletion strains, locus YNL233W, strain BNI4, stronger effect = lower value 0.966 | S. cerevisiae deletion strains, locus YNL248C, strain rpa49, stronger effect = lower value 1.03 | S. cerevisiae deletion strains, locus YNL271C, strain bni1, stronger effect = lower value 0.998 | S. cerevisiae deletion strains, locus YNL307C, strain MCK1, stronger effect = lower value 0.969 | S. cerevisiae deletion strains, locus YNL322C, strain KRE1 (second series), stronger effect = lower value 1.01 | S. cerevisiae deletion strains, locus YNL322C, strain KRE1, stronger effect = lower value 1 and 0.995 | S. cerevisiae deletion strains, locus YNR049C, strain mso1, stronger effect = lower value 1.02 | S. cerevisiae deletion strains, locus YNR052C, strain pop2, stronger effect = lower value 0.998 | S. cerevisiae deletion strains, locus YOL006C, strain TOP1, stronger effect = lower value 0.967 | S. cerevisiae deletion strains, locus YOL012C, strain htz1 1.24 | S. cerevisiae deletion strains, locus YOL147C, strain pex11, stronger effect = lower value 1.01 | S. cerevisiae deletion strains, locus YOR001W, strain rrp6, stronger effect = lower value 0.993 | S. cerevisiae deletion strains, locus YOR061W, strain CKA2, stronger effect = lower value 1.02 | S. cerevisiae deletion strains, locus YOR069W, strain VPS5, stronger effect = lower value 1.06 | S. cerevisiae deletion strains, locus YOR070C, strain gyp1, stronger effect = lower value 1 | S. cerevisiae deletion strains, locus YOR080W, strain dia2, stronger effect = lower value 1.04 | S. cerevisiae deletion strains, locus YOR083W, strain WHI5 (second series), stronger effect = lower value 1.03 | S. cerevisiae deletion strains, locus YOR083W, strain WHI5, stronger effect = lower value 0.969 | S. cerevisiae deletion strains, locus YOR106W, strain vam3, stronger effect = lower value 1.03 | S. cerevisiae deletion strains, locus YOR136W, strain idh2, stronger effect = lower value 1.01 | S. cerevisiae deletion strains, locus YOR144C, strain elg1, stronger effect = lower value 1.01 | S. cerevisiae deletion strains, locus YOR184W, strain ser1, stronger effect = lower value 0.975 | S. cerevisiae deletion strains, locus YOR231W, strain MKK1, stronger effect = lower value 1.02 | S. cerevisiae deletion strains, locus YOR265W, strain rbl2, stronger effect = lower value 1 | S. cerevisiae deletion strains, locus YOR270C, strain vph1, stronger effect = lower value 1.06 | S. cerevisiae deletion strains, locus YOR290C, strain snf2, stronger effect = lower value 1.02 | S. cerevisiae deletion strains, locus YOR316C, strain cot1, stronger effect = lower value 1.01 | S. cerevisiae deletion strains, locus YPL051W, strain arl3, stronger effect = lower value 1 | S. cerevisiae deletion strains, locus YPL055C, strain LGE1, stronger effect = lower value 0.908 | S. cerevisiae deletion strains, locus YPL078C, strain atp4, stronger effect = lower value 1.02 | S. cerevisiae deletion strains, locus YPL106C, strain sse1, stronger effect = lower value 1.01 | S. cerevisiae deletion strains, locus YPL240C, strain hsp82, stronger effect = lower value 1 | S. cerevisiae deletion strains, locus YPL241C, strain CIN2, stronger effect = lower value 1.04 and 1.01 | S. cerevisiae deletion strains, locus YPL256C, strain CLN2, stronger effect = lower value 1.05 | S. cerevisiae deletion strains, locus YPR119W, strain clb2, stronger effect = lower value 1 | S. cerevisiae deletion strains, locus YPR141C, strain kar3, stronger effect = lower value 1 | S. cerevisiae deletion strains, locus YPR163C, strain tif3, stronger effect = lower value 0.991 | S. cerevisiae deletion strains, locus YPR167C, strain met16, stronger effect = lower value 1.01 | S. cerevisiae deletion strains, strain wtn01, stronger effect = lower value 0.977 | S. cerevisiae strains, strain wild type, stronger effect = lower value 1
